Hit rate of the full screen: of about 310,000 compounds, about 14,000 (4.5%) showed an effect of 50% or more. Effects have a minus sign here. This is one part of a sample in which strong results are shown more often than they occur.
These molecules were tested against human ether-à-go-go-related gene (hERG) potassium channel (human, UniProt Q12809) (assay: primary screen, population patch clamp on CHO cells stably expressing hERG; higher = less effect of the substance).
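Note: peak tail current of the secondary pulse compared with the same well before compound.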

human ether-à-go-go-related gene (hERG) potassium channel, sequence (Q12809 whole entry, looked up): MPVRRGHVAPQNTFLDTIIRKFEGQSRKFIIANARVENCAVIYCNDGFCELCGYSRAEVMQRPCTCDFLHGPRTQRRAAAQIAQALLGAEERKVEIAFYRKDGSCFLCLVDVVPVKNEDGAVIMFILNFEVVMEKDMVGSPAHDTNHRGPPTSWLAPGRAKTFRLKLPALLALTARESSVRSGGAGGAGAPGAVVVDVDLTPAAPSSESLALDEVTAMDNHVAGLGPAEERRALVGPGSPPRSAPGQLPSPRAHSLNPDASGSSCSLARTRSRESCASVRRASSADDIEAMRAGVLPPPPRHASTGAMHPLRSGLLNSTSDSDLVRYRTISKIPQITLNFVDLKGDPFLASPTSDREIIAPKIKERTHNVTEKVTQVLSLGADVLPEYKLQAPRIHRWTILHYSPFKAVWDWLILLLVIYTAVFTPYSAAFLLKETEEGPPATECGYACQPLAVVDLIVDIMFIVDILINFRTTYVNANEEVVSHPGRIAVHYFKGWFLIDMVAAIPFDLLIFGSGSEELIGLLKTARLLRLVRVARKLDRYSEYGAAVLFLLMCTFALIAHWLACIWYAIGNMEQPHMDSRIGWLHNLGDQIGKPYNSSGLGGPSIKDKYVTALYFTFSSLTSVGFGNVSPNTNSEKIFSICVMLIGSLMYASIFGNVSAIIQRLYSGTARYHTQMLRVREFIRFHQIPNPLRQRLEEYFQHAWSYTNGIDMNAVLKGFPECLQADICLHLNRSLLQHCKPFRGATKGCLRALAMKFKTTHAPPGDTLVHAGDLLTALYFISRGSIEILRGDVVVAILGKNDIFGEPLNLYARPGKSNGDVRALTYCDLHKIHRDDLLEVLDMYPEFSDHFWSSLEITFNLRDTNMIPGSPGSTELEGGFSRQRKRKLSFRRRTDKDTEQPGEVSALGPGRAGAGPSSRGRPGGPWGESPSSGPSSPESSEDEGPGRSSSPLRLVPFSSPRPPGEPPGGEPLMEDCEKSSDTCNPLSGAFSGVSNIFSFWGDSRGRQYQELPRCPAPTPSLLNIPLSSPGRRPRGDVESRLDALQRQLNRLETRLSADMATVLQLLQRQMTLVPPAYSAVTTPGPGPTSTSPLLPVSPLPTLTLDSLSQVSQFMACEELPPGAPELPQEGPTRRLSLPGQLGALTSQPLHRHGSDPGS

Row | SMILES | hERG current change (%, negative = inhibition) at 10uM
1 | Br.CCn1c(=N)n(CC(=O)C(C)(C)C)c2ccccc21 | -21.1%
2 | O=C(COC(=O)CNC(=O)c1ccc(Cl)cc1)Nc1ncc(C(F)(F)F)cc1Cl | -31.8%
3 | C/C(=N/NC(=O)C(O)(c1ccccc1)c1ccccc1)c1ccc([N+](=O)[O-])o1 | -71.6%
4 | Cc1ccc(S(=O)(=O)N2CCN(c3ccnc4cc(Cl)ccc34)CC2)cc1C | 30.7%
5 | S=C1SCN(Cc2cccnc2)CN1Cc1ccccc1 | -54.7%
6 | Cc1cc(C)c2c(c1)c(C)cc1nnc(SCC(=O)c3cccs3)n12 | -2.98%
7 | CCC(C)(C)n1nnnc1C(C(C)C)N(Cc1cccnc1)Cc1ccco1 (centres unmarked) | -2.92%
8 | Cc1cc(Cl)ccc1OCC(=O)OCC(=O)NC1CCS(=O)(=O)C1 (centres unmarked) | -12.2%
9 | COc1ccc(N(C)S(=O)(=O)c2cccc(C(=O)Nc3nc(C)c(C(C)=O)s3)c2)cc1 | 7.14%
10 | CC(C)CCNC(=O)C12CN(Cc3ccccc3)CC1C(c1ccc([N+](=O)[O-])cc1)=NO2 (centres unmarked) | -53.1%
11 | COCCCNc1oc(-c2cccs2)nc1S(=O)(=O)c1ccc(C)cc1 | -15.2%
12 | O=C(CCCCCN1C(=O)CCC1=O)Nc1ccc(Cl)c(C(F)(F)F)c1 | -58.7%
13 | CCOc1ccc(NC(=O)CSc2nc3ccccc3c(=O)n2Cc2cccs2)cc1 | 13.6%
14 | Cc1ccc(-c2nc(CN3CCCC(C(=O)N4CCOCC4)C3)c(C)o2)cc1 (centres unmarked) | -37.5%
15 | CCOC(=O)N1CCC(N2CCCC(CO)(Cc3cccc(Cl)c3)C2)CC1 (centres unmarked) | -49%
16 | CCS(=O)(=O)NCc1nnc2n1-c1ccc(Br)cc1C(c1ccccc1Cl)=NC2 | -49%
17 | COc1ccccc1N1CCN(C(=O)c2cc(-c3ccc(F)cc3)[nH]c2C)CC1 | -64.5%
18 | O=[N+]([O-])c1ccc(-n2nncc2-c2ccccc2)cc1 | -29.4%
19 | COc1ccc(CCn2nnnc2C(c2ccc(Cl)cc2)N2CCN(C)CC2)cc1OC.Cl (centres unmarked) | -11.6%
20 | CCC(O)CNc1nc(SC)nc2sc3c(c12)CCN(C)C3 (centres unmarked) | 0.847%
21 | O=C(COc1ccc(F)cc1)Nc1c(C(=O)N2CCC(N3CCCCC3)CC2)oc2ccccc12 | -81.1%
22 | COc1ccccc1/C=C/CN1CCC(CO)(Cc2ccccc2)CC1 | -37.9%
23 | Cn1c(O)c(N=NC(=O)Cn2c(C(F)(F)F)nc3ccccc32)c2ccccc21 | 6.02%
24 | CCN1CCN(CC(O)COc2cccc(OC)c2)CC1.Cl (centres unmarked) | 3.43%

Row | SMILES | hERG current change (%, negative = inhibition) at 10uM
25 | C/C(=N\NC(=O)c1cccc(Br)c1)c1ccc(Br)cc1 | 16%
26 | O=C(Cc1cccs1)N1CCC(c2nc3c(nnn3Cc3ccc(F)cc3)c(=O)[nH]2)CC1 | -38.9%
27 | O=C(O)CC1S/C(=N/N=C/C=C/c2ccccc2)NC1=O (centres unmarked) | 0.632%
28 | Cn1c(=O)c2c(ncn2CC(=O)OCC(=O)NC(c2ccccc2)c2ccccc2)n(C)c1=O | -2.22%
29 | CN(CC(=O)Nc1ccccc1Cl)CC(=O)Nc1sc2c(c1C(N)=O)CCC2 | -66.2%
30 | CCOCCCNC(=O)CCNS(=O)(=O)c1ccc(C)cc1 | 3.47%
31 | COc1cc(C)c(Br)cc1S(=O)(=O)N1CCCC1 | -22.1%
32 | COc1cc(/C=C2\OC(=O)c3c(OC)cccc32)ccc1O | 15.6%
33 | COC(=O)C1=C(c2c(C)noc2C)C[C@@H]2CC[C@H]1N2C(=O)NCCO | 20%
34 | COc1ccc(/C=C(\NC(=O)c2ccccc2)C(=O)NCCN2CCOCC2)cc1 | -34.3%
35 | CCCCS(=O)(=O)N1CCC(C(=O)Oc2ccccc2OC)CC1 | -9.14%
36 | CCOC(=O)C1=C(C)N(C)C(=O)NC1c1ccccc1OC (centres unmarked) | -12.1%
37 | N#Cc1cccc(NC(=O)CCn2ccnc2)c1 | 2.87%
38 | Cc1csc(NC(=O)CSc2nnc(-c3ccoc3C)o2)n1 | 4.99%
39 | NS(=O)(=O)c1cccnc1Nc1cccc(Cl)c1 | 11.8%
40 | Cc1c(C(=O)N2CCOCC2)[nH]c2ccc(OCc3ccccc3)cc12 | -13.2%
41 | COc1cc(NC(=O)c2cc(C(C)C)on2)c(OC)cc1Cl | 3.16%
42 | COc1ccc(-c2cc(=O)c3cc(OC)c(OC)cc3[nH]2)cc1 | -5.83%
43 | CCOc1cc2[nH]c(=S)n(CCN3CCC(C)CC3)c(=O)c2cc1OCC | -51.2%
44 | COc1cc(OC)nc(Oc2ccccc2C(=O)Oc2ccc(Cl)cc2)n1 | -21.6%
45 | C/C(=N\NC(=O)c1c[nH]c2ccccc12)c1ccc2c(c1)OCO2 | 1.64%
46 | COc1ccc(N2C(=O)CC(N3CCN(C4CCc5ccccc5C4)CC3)C2=O)cc1 (centres unmarked) | -61.7%
47 | CC(C)(C)c1ccc(-n2nc(C(N)=O)c(O)cc2=O)cc1 | 12.9%

Source: publication PMC4336329 (PLoS ONE, 2015)
